Active and inactive are the calls of the source.
Legend:
[1] = E. coli DRC41 culture turbidity changes, primary screen, E. coli filamentation inducer project, strain DRC41, OD650, 48 h (AID 1152);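 also: E. coli MC1000 strain DRC41 lacking acrAB efflux pump and sulA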; settings: E. coli DRC41 (acrAB sulA), higher = more signal, called active from +8 up or from −8 down
[2] = small-molecule binders of probe aLefty1, primary screen, biochemical, small-molecule microarray, 635/667 nm fluorescence (AID 1153); settings: higher = more signal;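 also: score merges spot fluorescence with signal-to-noise ratio from the scanned slide images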
[3] = PSAC antagonists in infected red cells, primary screen, cell-based, P. falciparum Indochina, OD700, 1 h (AID 1154); settings: P. falciparum Indochina infected RBC osmotic lysis, higher = more signal, called active from +8 up or from −8 down
[4] = PSAC antagonists in infected red cells, primary screen, cell-based, P. falciparum Indochina, OD700, 2 h (AID 1155);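 also: lysis reports solute entry through the parasite surface anion channel PSAC; channel blockers reduce lysis of infected cells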; settings: P. falciparum Indochina infected erythrocytes, osmotic lysis OD700; higher = more signal, called active from +8 up or from −8 down
[5] = osmotic lysis modulators in infected erythrocytes, primary screen, PSAC antagonist project, cell-based, P. falciparum Indochina, OD700, 3 h (AID 1156); settings: higher = more signal, called active from +8 up or from −8 down
[6] = PSAC antagonists in infected red cells, primary screen, cell-based, P. falciparum Indochina, OD700, 18 h (AID 1157); settings: P. falciparum Indochina infected erythrocytes, osmotic lysis OD700, 18 h; higher = more signal, called active from +8 up or from −8 down
[7] = modulators of S6 phosphorylation in cells, primary screen, cell-based, A549, cytoblot, luminescence, serum-stimulated (AID 1158); settings: A549 phospho-S6 cytoblot, 5 h, higher = more signal;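 also: serum-stimulated A549 lung adenocarcinoma cells; signal is phosphorylated S6 detected by cytoblot immunostaining with HRP secondary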
[8] = biological target: NADPH oxidase 2 (Homo sapiens) (UniProt P04839); assay: NOX2-dependent H2O2 signal modulators, primary screen, NOX inhibitor project, cell-based, HEK293-NOX2, PMA-stimulated, Amplex Red fluorescence (AID 1159); settings: 45 min, higher = more signal, called active from +8 up or from −8 down; also: test concentration not given here
[9] = biological target: NADPH oxidase 4 (Homo sapiens) (UniProt Q9NPH5); assay: NOX4-dependent H2O2 signal modulators, primary screen, NOX inhibitor project, cell-based, HEK293-NOX4, tetracycline-induced, Amplex Red fluorescence (AID 1160); settings: 45 min, higher = more signal, called active from +8 up or from −8 down
[10] = biological target: NADPH oxidase 5 (Homo sapiens) (UniProt Q96PH1); assay: NOX5-dependent H2O2 signal modulators, primary screen, NOX inhibitor project, cell-based, HEK293-NOX5, Amplex Red fluorescence (AID 1161); settings: HEK293-NOX5, ionomycin, 45 min, higher = more signal
[11] = A549 cell viability effects, profiling panel, calcein-AM fluorescence, 48 h, basal (AID 1162); settings: higher = more signal; also: test concentration not given here
[12] = adipocyte viability effects, profiling panel, cell-based, 3T3-L1 adipocytes, calcein-AM fluorescence, 48 h, basal (AID 1163); settings: 3T3-L1 adipocytes viability, higher = more signal; also: test concentration not given here
[13] = HepG2 cell viability effects, profiling panel, calcein-AM fluorescence, 48 h, basal (AID 1164); settings: higher = more signal; also: test concentration not given here
[14] = MM1S cell viability effects, profiling panel, calcein-AM fluorescence, 48 h, basal (AID 1165); settings: higher = more signal;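 also: viability of MM1S multiple myeloma cells under basal unstimulated conditions; test concentration not given here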
[15] = basal RPMI8226 viability, no added stimulus, profiling panel, cell-based, calcein-AM fluorescence, 48 h, PK04 Diversity Set (AID 1166); settings: RPMI8226 myeloma viability, higher = more signal;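 also: cells grown under basal conditions without added stimulus; test concentration not given here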
[16] = basal HepG2 mitochondrial membrane potential changes, profiling panel, cell-based, JC-1 fluorescence, 24 h, 100 nL compound (AID 1167); settings: higher = more signal; also: test concentration not given here
[17] = basal 3T3-L1 adipocyte mitochondrial potential changes, profiling panel, cell-based, JC-1 fluorescence, 3T3-L1 adipocytes, 24 h, 100 nL compound (AID 1168); settings: JC-1 mitochondrial fluorescence, higher = more signal, called active from +8 up or from −8 down; also: test concentration not given here
[18] = basal RPMI8226 mitochondrial membrane potential changes, profiling panel, cell-based, JC-1 fluorescence, 24 h, 100 nL compound (AID 1169); settings: RPMI8226 myeloma, JC-1 mitochondrial potential fluorescence, higher = more signal; also: test concentration not given here
[19] = basal MM1S mitochondrial membrane potential changes, profiling panel, cell-based, JC-1 fluorescence, 24 h, 100 nL compound (AID 1170); settings: higher = more signal; also: test concentration not given here
[20] = A549 lung cancer cell viability effects, profiling panel, resazurin fluorescence, 24 h, PK04 Diversity Set (AID 1171); settings: higher = more signal, called active from +8 up or from −8 down; also: test concentration not given here

Sequence of NADPH oxidase 4 (Homo sapiens) (Q9NPH5 whole entry, looked up): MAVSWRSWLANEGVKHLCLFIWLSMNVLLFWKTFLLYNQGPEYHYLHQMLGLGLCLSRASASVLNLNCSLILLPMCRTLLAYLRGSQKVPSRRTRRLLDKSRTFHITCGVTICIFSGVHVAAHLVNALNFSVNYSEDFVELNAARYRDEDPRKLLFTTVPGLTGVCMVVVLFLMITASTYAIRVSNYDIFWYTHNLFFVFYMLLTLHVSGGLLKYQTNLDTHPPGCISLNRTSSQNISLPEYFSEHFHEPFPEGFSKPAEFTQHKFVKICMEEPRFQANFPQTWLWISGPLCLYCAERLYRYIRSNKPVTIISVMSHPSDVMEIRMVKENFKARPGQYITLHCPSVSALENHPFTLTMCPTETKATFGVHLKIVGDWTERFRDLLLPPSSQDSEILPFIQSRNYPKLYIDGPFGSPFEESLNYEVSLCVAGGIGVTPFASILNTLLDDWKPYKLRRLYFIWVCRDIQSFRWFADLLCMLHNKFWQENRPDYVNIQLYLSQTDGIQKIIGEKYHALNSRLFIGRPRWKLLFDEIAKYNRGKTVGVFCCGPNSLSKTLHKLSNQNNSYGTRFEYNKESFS
Sequence of NADPH oxidase 5 (Homo sapiens) (Q96PH1 whole entry, looked up): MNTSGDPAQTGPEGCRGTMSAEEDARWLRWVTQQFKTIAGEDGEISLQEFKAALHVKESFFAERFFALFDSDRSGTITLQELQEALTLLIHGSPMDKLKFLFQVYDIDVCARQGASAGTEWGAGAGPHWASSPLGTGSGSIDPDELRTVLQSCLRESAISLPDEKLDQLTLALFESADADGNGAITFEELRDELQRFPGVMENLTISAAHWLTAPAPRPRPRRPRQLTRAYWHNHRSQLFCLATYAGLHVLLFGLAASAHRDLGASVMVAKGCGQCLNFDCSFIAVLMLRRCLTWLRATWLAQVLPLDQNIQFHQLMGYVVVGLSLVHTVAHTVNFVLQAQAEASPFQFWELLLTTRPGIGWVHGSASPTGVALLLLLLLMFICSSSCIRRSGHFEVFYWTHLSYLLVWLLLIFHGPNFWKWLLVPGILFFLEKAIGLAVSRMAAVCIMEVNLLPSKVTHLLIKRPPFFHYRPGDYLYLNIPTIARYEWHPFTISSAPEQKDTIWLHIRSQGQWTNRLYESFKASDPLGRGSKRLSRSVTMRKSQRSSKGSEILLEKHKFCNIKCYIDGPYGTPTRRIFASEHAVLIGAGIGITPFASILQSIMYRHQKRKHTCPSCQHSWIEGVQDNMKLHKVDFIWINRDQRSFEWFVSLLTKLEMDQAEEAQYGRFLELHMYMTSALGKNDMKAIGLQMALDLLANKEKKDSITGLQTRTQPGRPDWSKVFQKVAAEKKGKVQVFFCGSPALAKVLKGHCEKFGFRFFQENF
Sequence of NADPH oxidase 2 (Homo sapiens) (P04839 whole entry, looked up): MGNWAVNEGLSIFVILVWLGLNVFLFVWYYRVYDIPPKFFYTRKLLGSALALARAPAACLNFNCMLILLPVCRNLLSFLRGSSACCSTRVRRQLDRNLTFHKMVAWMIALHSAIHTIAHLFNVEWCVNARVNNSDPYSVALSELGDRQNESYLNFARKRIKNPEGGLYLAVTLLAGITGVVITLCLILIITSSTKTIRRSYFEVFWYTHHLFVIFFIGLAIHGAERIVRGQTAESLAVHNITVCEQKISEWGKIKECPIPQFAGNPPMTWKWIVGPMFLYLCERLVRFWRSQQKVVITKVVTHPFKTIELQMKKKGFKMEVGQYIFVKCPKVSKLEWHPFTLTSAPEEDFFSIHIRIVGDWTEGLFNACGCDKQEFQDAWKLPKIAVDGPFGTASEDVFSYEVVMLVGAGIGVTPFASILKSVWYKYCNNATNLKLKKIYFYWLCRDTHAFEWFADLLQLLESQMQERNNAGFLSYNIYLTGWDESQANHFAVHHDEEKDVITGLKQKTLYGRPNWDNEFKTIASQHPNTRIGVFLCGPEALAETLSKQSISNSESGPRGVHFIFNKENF

SMILES	z-score [1]	composite z-score [2]	z-score [3]	z-score [4]	z-score [5]	z-score [6]	z-score [7]	z-score [8]	z-score [9]	z-score [10]	z-score [11]	z-score [12]	z-score [13]	z-score [14]	z-score [15]	z-score [16]	z-score [17]	z-score [18]	z-score [19]	z-score [20]
COc1ccc(C#Cc2ccc3c(c2)[C@]2(C(=O)N3)[C@H](C(=O)NC[C@H](O)c3ccccc3)[C@H]3C(=O)O[C@H](c4ccccc4)[C@H](c4ccccc4)N3[C@@H]2c2ccc(O)cc2)cc1	0.078 (inactive)	-0.0984	-0.476 (inactive)	0.657 (inactive)	-1.03 (inactive)	0.909 (inactive)	-0.434	1.25 (inactive)	0.118 (inactive)	-0.339	0.0902	-0.753	-0.0809	-3.27	-4.13	-1.93	-0.523 (inactive)	-1.11	-1.57	-0.226 (inactive)
CN(C)C(=O)[C@@]1(CCS(=O)(=O)c2ccccc2)COC(c2ccc(OCCCO)cc2)=N1	0.276 (inactive)	0.0244	25.6 (active)	8.3 (active)	1.69 (inactive)	1.26 (inactive)	0.313	-2.71 (inactive)	0.265 (inactive)	-0.621	-0.245	-0.0285	-1.28	-2.08	-2.36	-1.09	-0.0809 (inactive)	-0.476	-1.49	-2.54 (inactive)
[N-]=[N+]=NCc1ccccc1[C@@H]1OC(c2ccc(OCCCO)cc2)=N[C@]1(Cc1ccccc1)C(N)=O	-0.451 (inactive)	0.0429	21.9 (active)	4.7 (inactive)	2.64 (inactive)	1.03 (inactive)	0.929	-2.06 (inactive)	0.76 (inactive)	-2.22	0.88	1.5	0.493	-0.527	-1.63	1.49	-0.534 (inactive)	-0.75	-1.1	0.479 (inactive)
COCCOC(=O)N1C(=O)[C@@]2(c3cc(C#CCNC(N)=O)ccc31)[C@H](C(=O)Nc1nc3ccccc3s1)[C@H]1C(=O)O[C@H](c3ccccc3)[C@H](c3ccccc3)N1[C@@H]2c1ccc(OCCO)cc1	-0.537 (inactive)	0.729	2.48 (inactive)	1.23 (inactive)	0.0531 (inactive)	0.559 (inactive)	-0.0692	1.42 (inactive)	1.19 (inactive)	1.4	-0.649	1.2	-1.22	-2.58	-0.0496	-3.26	1 (inactive)	-0.692	-1.53	0.385 (inactive)
C=CCNC(=O)[C@H]1[C@@H]2C(=O)O[C@@H](c3ccccc3)[C@@H](c3ccccc3)N2[C@@H](c2ccccc2OCCO)[C@]12C(=O)Nc1ccc(C#CCC(C(=O)OC)C(=O)OC)cc12	0.0038 (inactive)	0.924	5.08 (inactive)	1.84 (inactive)	-0.223 (inactive)	0.909 (inactive)	-0.318	1.62 (inactive)	0.834 (inactive)	1.5	0.246	-0.72	-0.845	-3.34	-4.63	-0.64	2.62 (inactive)	-1.32	-2.23	0.545 (inactive)
O=C(NCCN1CCOCC1)[C@@H]1c2ccccc2C(=O)N(C2CCCCC2)[C@H]1c1ccc(CO)cc1	-0.306 (inactive)	-0.007	3.9 (inactive)	1.22 (inactive)	1 (inactive)	0.403 (inactive)	0.227	0.822 (inactive)	1.3 (inactive)	0.579	1.37	1.19	2.16	-0.165	-1.03	3.08	-0.0789 (inactive)	0.0842	0.146	1.17 (inactive)
C=CCNC(=O)[C@@H]1[C@H]2C(=O)O[C@H](c3ccccc3)[C@H](c3ccccc3)N2[C@H](c2ccc(O)cc2)[C@@]12C(=O)Nc1ccc(C#CCNC(N)=O)cc12	-1.29 (inactive)	0.186	0.448 (inactive)	-0.261 (inactive)	-0.519 (inactive)	0.32 (inactive)	-0.203	0.334 (inactive)	-0.211 (inactive)	0.0297	0.0067	1.09	0.767	-0.925	-0.179	-1.14	-1.07 (inactive)	-0.994	0.435	0.552 (inactive)
O=C1C[C@@](C(=O)NCC(F)(F)F)(c2ccc([N+](=O)[O-])cc2)[C@@H](c2ccc(CO)cc2I)N1C1CCCCC1	-0.629 (inactive)	0.165	16.9 (active)	1.79 (inactive)	2.56 (inactive)	0.599 (inactive)	-0.417	0.979 (inactive)	-0.0876 (inactive)	0.612	-0.0922	0.665	-0.644	-2.28	-1.65	0.548	-0.226 (inactive)	-0.521	-1.02	0.324 (inactive)
COC(=O)[C@@]1(Cc2ccc(OC)cc2)[C@@H]2C(=CC(=O)[C@H]2CC(=O)C(=O)N2CCCC2)CN1C(=O)c1ccccc1	-0.97 (inactive)	0.114	5.48 (inactive)	0.368 (inactive)	1.51 (inactive)	1.18 (inactive)	0.0866	0.143 (inactive)	1.54 (inactive)	1.14	-0.0504	-0.386	-0.167	-0.565	-1.17	0.718	-0.407 (inactive)	-0.356	-1.69	0.408 (inactive)

From PubChem BioAssay
